# Experimental data reported in article PMC7156710, “The Sox2 transcription factor binds RNA”.
# Tests used:
# Experiment in all cases: fluorescence anisotropy; 10 mM Tris-HEPES pH 7.5, 8% Ficoll, 0.05% NP-40, 135 mM KCl, 15 mM NaCl, 1 mM DTT, 0.1 mg/mL BSA; 2 nM DNA or 3 nM RNA; low values mean tight binding
# Conditions in all cases: protein: recombinant; tags: N-terminal His6 and thrombin site, not removed; label: 3' fluorescein; hairpin; structured_RNA
# [1] = target: Sox2-HMG (His6 retained) E78A (Homo sapiens, UniProt P48431 38-121, E78A)
# Procedure, shortened: (§1)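 Alanine-substituted Sox2-HMG domains were made by site-directed mutagenesis and Ni-NTA purified with the His6 tag retained. They were titrated against 2 nM fluorescein-labeled DNA or 3 nM fluorescein-labeled RNA in Tris-HEPES pH 7.5 binding buffer for at least 1 h. Polarization was read on a CLARIOstar, with triplicate titrations each read three times. Dissociation constants were fit in Kaleidagraph and expressed as the mutant-to-wild-type ratio.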
# [2] = target: Sox2-HMG (His6 retained) S72A (Homo sapiens, UniProt P48431 38-121, S72A)
# Procedure, shortened: as §1
# [3] = target: Sox2-HMG (His6 retained) E104A (Homo sapiens, UniProt P48431 38-121, E104A)
# Procedure, shortened: as §1
# [4] = target: Sox2-HMG (His6 retained) K58A (Homo sapiens, UniProt P48431 38-121, K58A)
# Procedure, shortened: as §1
# [5] = target: Sox2-HMG (His6 retained) H67A (Homo sapiens, UniProt P48431 38-121, H67A)
# Procedure, shortened: as §1
# [6] = target: Sox2-HMG (His6 retained) K42A (Homo sapiens, UniProt P48431 38-121, K42A)
# Procedure, shortened: as §1
# [7] = target: Sox2-HMG (His6 retained) M45A (Homo sapiens, UniProt P48431 38-121, M45A)
# Procedure, shortened: as §1
# [8] = target: Sox2-HMG (His6 retained) N63A (Homo sapiens, UniProt P48431 38-121, N63A)
# Procedure, shortened: as §1
# [9] = target: Sox2-HMG (His6 retained) K115A (Homo sapiens, UniProt P48431 38-121, K115A)
# Procedure, shortened: as §1
# [10] = target: Sox2-HMG (His6 retained) E70A (Homo sapiens, UniProt P48431 38-121, E70A)
# Procedure, shortened: as §1
# [11] = target: Sox2-HMG (His6 retained) K87A (Homo sapiens, UniProt P48431 38-121, K87A)
# Procedure, shortened: as §1
# [12] = target: Sox2-HMG (His6 retained) W79A (Homo sapiens, UniProt P48431 38-121, W79A)
# Procedure, shortened: as §1
# [13] = target: Sox2-HMG (His6 retained) E62A (Homo sapiens, UniProt P48431 38-121, E62A)
# Procedure, shortened: as §1
# [14] = target: Sox2-HMG (His6 retained) R114A (Homo sapiens, UniProt P48431 38-121, R114A)
# Procedure, shortened: as §1
# [15] = target: Sox2-HMG (His6 retained) S69A (Homo sapiens, UniProt P48431 38-121, S69A)
# Procedure, shortened: as §1
# [16] = target: Sox2-HMG (His6 retained) R96A (Homo sapiens, UniProt P48431 38-121, R96A)
# Procedure, shortened: as §1
# [17] = target: Sox2-HMG (His6 retained) R40A (Homo sapiens, UniProt P48431 38-121, R40A)
# Procedure, shortened: as §1
# [18] = target: Sox2-HMG (His6 retained) W51A (Homo sapiens, UniProt P48431 38-121, W51A)
# Procedure, shortened: as §1
# [19] = target: Sox2-HMG (His6 retained) S83A (Homo sapiens, UniProt P48431 38-121, S83A)
# Procedure, shortened: as §1
# [20] = target: Sox2-HMG (His6 retained) R111A (Homo sapiens, UniProt P48431 38-121, R111A)
# Procedure, shortened: as §1
# [21] = target: Sox2-HMG (His6 retained) E84A (Homo sapiens, UniProt P48431 38-121, E84A)
# Procedure, shortened: as §1
# [22] = target: Sox2-HMG (His6 retained) K95A (Homo sapiens, UniProt P48431 38-121, K95A)
# Procedure, shortened: as §1
# [23] = target: Sox2-HMG (His6 retained) F48A (Homo sapiens, UniProt P48431 38-121, F48A)
# Procedure, shortened: as §1
# [24] = target: Sox2-HMG (His6 retained) R74A (Homo sapiens, UniProt P48431 38-121, R74A)
# Procedure, shortened: as §1
# [25] = target: Sox2-HMG (His6 retained) Q61A (Homo sapiens, UniProt P48431 38-121, Q61A)
# Procedure, shortened: as §1
# [26] = target: Sox2-HMG (His6 retained) R88A (Homo sapiens, UniProt P48431 38-121, R88A)
# Procedure, shortened: as §1
# [27] = target: Sox2-HMG (His6 retained) K73A (Homo sapiens, UniProt P48431 38-121, K73A)
# Procedure, shortened: as §1
# [28] = target: Sox2-HMG (His6 retained) E86A (Homo sapiens, UniProt P48431 38-121, E86A)
# Procedure, shortened: as §1
# [29] = target: Sox2-HMG (His6 retained) R53A (Homo sapiens, UniProt P48431 38-121, R53A)
# Procedure, shortened: as §1
# [30] = target: Sox2-HMG (His6 retained) R113A (Homo sapiens, UniProt P48431 38-121, R113A)
# Procedure, shortened: as §1
# [31] = target: Sox2-HMG (His6 retained) T85A (Homo sapiens, UniProt P48431 38-121, T85A)
# Procedure, shortened: as §1
# [32] = target: Sox2-HMG (His6 retained) M49A (Homo sapiens, UniProt P48431 38-121, M49A)
# Procedure, shortened: as §1
# [33] = target: Sox2-HMG (His6 retained) R56A (Homo sapiens, UniProt P48431 38-121, R56A)
# Procedure, shortened: as §1
# [34] = target: Sox2-HMG (His6 retained) K80A (Homo sapiens, UniProt P48431 38-121, K80A)
# Procedure, shortened: as §1
# [35] = target: Sox2-HMG (His6 retained) Y110A (Homo sapiens, UniProt P48431 38-121, Y110A)
# Procedure, shortened: as §1
# [36] = target: Sox2-HMG (His6 retained) K103A (Homo sapiens, UniProt P48431 38-121, K103A)
# Procedure, shortened: as §1
# [37] = target: Sox2-HMG (His6 retained) K109A (Homo sapiens, UniProt P48431 38-121, K109A)
# Procedure, shortened: as §1
# [38] = target: Sox2-HMG (His6 retained) R43A (Homo sapiens, UniProt P48431 38-121, R43A)
# Procedure, shortened: as §1
# [39] = target: Sox2-HMG (His6 retained) R57A (Homo sapiens, UniProt P48431 38-121, R57A)
# Procedure, shortened: as §1
# [40] = target: Sox2-HMG (His6 retained) R98A (Homo sapiens, UniProt P48431 38-121, R98A)
# Procedure, shortened: as §1
# [41] = target: Sox2-HMG (His6 retained) N68A (Homo sapiens, UniProt P48431 38-121, N68A)
# Procedure, shortened: as §1
# [42] = target: Sox2-HMG (His6 retained) P112A (Homo sapiens, UniProt P48431 38-121, P112A)
# Procedure, shortened: as §1
# [43] = target: Sox2-HMG (His6 retained) N46A (Homo sapiens, UniProt P48431 38-121, N46A)
# Procedure, shortened: as §1
# [44] = target: Sox2-HMG (His6 retained) K65A (Homo sapiens, UniProt P48431 38-121, K65A)
# Procedure, shortened: as §1
# [45] = target: Sox2-HMG (His6 retained) H101A (Homo sapiens, UniProt P48431 38-121, H101A)
# Procedure, shortened: as §1
# [46] = target: Sox2-HMG (His6 retained) P64A (Homo sapiens, UniProt P48431 38-121, P64A)
# Procedure, shortened: as §1
# [47] = target: Sox2-HMG (His6 retained) M66A (Homo sapiens, UniProt P48431 38-121, M66A)
# Procedure, shortened: as §1
# [48] = target: Sox2-HMG (His6 retained) H105A (Homo sapiens, UniProt P48431 38-121, H105A)
# Procedure, shortened: as §1
# Chain of Sox2-HMG (His6 retained) S83A (P48431 other isoform, or with tags, fused parts or gaps S83A | S83A S83A): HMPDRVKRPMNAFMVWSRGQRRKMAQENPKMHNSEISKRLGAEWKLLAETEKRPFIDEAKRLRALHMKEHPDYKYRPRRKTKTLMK
# Chain of Sox2-HMG (His6 retained) E70A (P48431 other isoform, or with tags, fused parts or gaps E70A | E70A E70A): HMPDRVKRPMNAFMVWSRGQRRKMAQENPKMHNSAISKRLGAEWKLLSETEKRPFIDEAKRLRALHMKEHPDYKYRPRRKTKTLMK
# Chain of Sox2-HMG (His6 retained) E62A (P48431 other isoform, or with tags, fused parts or gaps E62A | E62A E62A): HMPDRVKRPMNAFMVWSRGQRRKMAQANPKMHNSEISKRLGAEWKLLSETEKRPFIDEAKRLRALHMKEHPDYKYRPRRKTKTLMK
# Chain of Sox2-HMG (His6 retained) R98A (P48431 other isoform, or with tags, fused parts or gaps R98A | R98A R98A): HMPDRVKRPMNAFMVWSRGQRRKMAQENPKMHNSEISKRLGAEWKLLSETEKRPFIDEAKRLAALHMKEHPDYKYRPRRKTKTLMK
# Chain of Sox2-HMG (His6 retained) N68A (P48431 other isoform, or with tags, fused parts or gaps N68A | N68A N68A): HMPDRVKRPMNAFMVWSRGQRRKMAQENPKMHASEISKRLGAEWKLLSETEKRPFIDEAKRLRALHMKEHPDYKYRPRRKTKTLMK
# Chain of Sox2-HMG (His6 retained) Y110A (P48431 other isoform, or with tags, fused parts or gaps Y110A | Y110A Y110A): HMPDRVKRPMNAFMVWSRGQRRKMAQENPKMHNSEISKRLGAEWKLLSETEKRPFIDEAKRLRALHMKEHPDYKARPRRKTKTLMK
# Chain of Sox2-HMG (His6 retained) S69A (P48431 other isoform, or with tags, fused parts or gaps S69A | S69A S69A): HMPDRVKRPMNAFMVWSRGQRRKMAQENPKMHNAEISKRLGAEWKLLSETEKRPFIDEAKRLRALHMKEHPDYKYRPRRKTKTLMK
# Chain of Sox2-HMG (His6 retained) R40A (P48431 other isoform, or with tags, fused parts or gaps R40A | R40A R40A): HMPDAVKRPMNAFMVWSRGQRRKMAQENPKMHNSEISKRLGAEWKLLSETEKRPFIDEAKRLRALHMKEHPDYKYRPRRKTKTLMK
# Chain of Sox2-HMG (His6 retained) W79A (P48431 other isoform, or with tags, fused parts or gaps W79A | W79A W79A): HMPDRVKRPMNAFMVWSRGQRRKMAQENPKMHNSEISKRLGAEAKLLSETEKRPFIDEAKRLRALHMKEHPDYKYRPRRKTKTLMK
# Chain of Sox2-HMG (His6 retained) K65A (P48431 other isoform, or with tags, fused parts or gaps K65A | K65A K65A): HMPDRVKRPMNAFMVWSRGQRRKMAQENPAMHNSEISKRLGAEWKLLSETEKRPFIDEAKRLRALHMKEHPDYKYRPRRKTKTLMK
# Chain of Sox2-HMG (His6 retained) R56A (P48431 other isoform, or with tags, fused parts or gaps R56A | R56A R56A): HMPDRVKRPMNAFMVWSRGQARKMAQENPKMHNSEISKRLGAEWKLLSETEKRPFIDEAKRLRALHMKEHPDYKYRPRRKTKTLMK
# Chain of Sox2-HMG (His6 retained) K58A (P48431 other isoform, or with tags, fused parts or gaps K58A | K58A K58A): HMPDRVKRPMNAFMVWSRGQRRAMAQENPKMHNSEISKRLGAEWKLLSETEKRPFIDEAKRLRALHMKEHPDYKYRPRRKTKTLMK
# Chain of Sox2-HMG (His6 retained) T85A (P48431 other isoform, or with tags, fused parts or gaps T85A | T85A T85A): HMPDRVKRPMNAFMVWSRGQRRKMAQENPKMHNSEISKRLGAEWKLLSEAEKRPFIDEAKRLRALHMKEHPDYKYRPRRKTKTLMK
# Chain of Sox2-HMG (His6 retained) P112A (P48431 other isoform, or with tags, fused parts or gaps P112A | P112A P112A): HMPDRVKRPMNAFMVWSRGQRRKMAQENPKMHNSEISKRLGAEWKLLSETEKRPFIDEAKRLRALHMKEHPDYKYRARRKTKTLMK
# Chain of Sox2-HMG (His6 retained) P64A (P48431 other isoform, or with tags, fused parts or gaps P64A | P64A P64A): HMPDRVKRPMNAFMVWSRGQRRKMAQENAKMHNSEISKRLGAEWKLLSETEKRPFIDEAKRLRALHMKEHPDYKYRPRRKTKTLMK
# Chain of Sox2-HMG (His6 retained) K87A (P48431 other isoform, or with tags, fused parts or gaps K87A | K87A K87A): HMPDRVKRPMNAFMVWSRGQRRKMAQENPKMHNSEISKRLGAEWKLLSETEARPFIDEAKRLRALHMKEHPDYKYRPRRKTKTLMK
# Chain of Sox2-HMG (His6 retained) R43A (P48431 other isoform, or with tags, fused parts or gaps R43A | R43A R43A): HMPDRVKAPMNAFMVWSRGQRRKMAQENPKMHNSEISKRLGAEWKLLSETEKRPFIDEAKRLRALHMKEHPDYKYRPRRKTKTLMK
# Chain of Sox2-HMG (His6 retained) K73A (P48431 other isoform, or with tags, fused parts or gaps K73A | K73A K73A): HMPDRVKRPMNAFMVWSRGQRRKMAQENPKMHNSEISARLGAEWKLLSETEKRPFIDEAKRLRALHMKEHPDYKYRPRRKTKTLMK
# Chain of Sox2-HMG (His6 retained) H101A (P48431 other isoform, or with tags, fused parts or gaps H101A | H101A H101A): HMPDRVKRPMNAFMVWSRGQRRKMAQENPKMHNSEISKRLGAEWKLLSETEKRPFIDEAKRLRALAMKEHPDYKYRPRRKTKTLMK
# Chain of Sox2-HMG (His6 retained) W51A (P48431 other isoform, or with tags, fused parts or gaps W51A | W51A W51A): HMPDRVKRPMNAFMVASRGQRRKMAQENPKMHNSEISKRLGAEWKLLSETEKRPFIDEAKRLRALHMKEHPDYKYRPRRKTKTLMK
# Chain of Sox2-HMG (His6 retained) M49A (P48431 other isoform, or with tags, fused parts or gaps M49A | M49A M49A): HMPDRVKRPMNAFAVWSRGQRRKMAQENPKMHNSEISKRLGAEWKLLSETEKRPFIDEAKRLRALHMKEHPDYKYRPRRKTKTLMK
# Chain of Sox2-HMG (His6 retained) M66A (P48431 other isoform, or with tags, fused parts or gaps M66A | M66A M66A): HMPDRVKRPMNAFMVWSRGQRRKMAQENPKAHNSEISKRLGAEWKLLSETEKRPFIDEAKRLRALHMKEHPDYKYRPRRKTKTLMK
# Chain of Sox2-HMG (His6 retained) R53A (P48431 other isoform, or with tags, fused parts or gaps R53A | R53A R53A): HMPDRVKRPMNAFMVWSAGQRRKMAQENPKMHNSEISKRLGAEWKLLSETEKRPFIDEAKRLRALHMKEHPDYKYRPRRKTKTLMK
# Chain of Sox2-HMG (His6 retained) R114A (P48431 other isoform, or with tags, fused parts or gaps R114A | R114A R114A): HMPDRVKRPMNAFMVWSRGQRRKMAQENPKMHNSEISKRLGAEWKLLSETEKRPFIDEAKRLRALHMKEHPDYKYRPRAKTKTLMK
# Chain of Sox2-HMG (His6 retained) R88A (P48431 other isoform, or with tags, fused parts or gaps R88A | R88A R88A): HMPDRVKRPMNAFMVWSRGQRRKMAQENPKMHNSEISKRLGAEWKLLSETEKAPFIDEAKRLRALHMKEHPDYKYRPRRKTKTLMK
# Chain of Sox2-HMG (His6 retained) R113A (P48431 other isoform, or with tags, fused parts or gaps R113A | R113A R113A): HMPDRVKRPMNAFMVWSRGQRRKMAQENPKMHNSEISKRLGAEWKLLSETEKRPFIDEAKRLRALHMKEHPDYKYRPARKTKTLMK
# Chain of Sox2-HMG (His6 retained) R96A (P48431 other isoform, or with tags, fused parts or gaps R96A | R96A R96A): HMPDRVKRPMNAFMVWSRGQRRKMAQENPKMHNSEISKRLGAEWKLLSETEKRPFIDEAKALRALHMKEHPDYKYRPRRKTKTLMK
# Chain of Sox2-HMG (His6 retained) M45A (P48431 other isoform, or with tags, fused parts or gaps M45A | M45A M45A): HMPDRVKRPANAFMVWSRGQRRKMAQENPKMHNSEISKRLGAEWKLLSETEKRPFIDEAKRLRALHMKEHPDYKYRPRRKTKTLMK
# Chain of Sox2-HMG (His6 retained) N63A (P48431 other isoform, or with tags, fused parts or gaps N63A | N63A N63A): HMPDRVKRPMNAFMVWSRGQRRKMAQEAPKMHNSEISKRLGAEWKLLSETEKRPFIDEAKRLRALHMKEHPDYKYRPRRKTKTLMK
# Chain of Sox2-HMG (His6 retained) F48A (P48431 other isoform, or with tags, fused parts or gaps F48A | F48A F48A): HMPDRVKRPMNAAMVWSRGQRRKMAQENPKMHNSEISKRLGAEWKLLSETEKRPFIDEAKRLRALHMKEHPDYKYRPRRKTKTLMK
# Chain of Sox2-HMG (His6 retained) N46A (P48431 other isoform, or with tags, fused parts or gaps N46A | N46A N46A): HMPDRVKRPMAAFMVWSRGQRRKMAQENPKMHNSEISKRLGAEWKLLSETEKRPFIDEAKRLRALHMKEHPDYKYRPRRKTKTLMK
# Chain of Sox2-HMG (His6 retained) R111A (P48431 other isoform, or with tags, fused parts or gaps R111A | R111A R111A): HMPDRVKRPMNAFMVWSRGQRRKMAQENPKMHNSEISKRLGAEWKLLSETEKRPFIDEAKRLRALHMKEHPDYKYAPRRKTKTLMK
# Chain of Sox2-HMG (His6 retained) H67A (P48431 other isoform, or with tags, fused parts or gaps H67A | H67A H67A): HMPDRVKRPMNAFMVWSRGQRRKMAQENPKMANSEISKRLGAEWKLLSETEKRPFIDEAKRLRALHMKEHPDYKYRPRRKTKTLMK
# Chain of Sox2-HMG (His6 retained) S72A (P48431 other isoform, or with tags, fused parts or gaps S72A | S72A S72A): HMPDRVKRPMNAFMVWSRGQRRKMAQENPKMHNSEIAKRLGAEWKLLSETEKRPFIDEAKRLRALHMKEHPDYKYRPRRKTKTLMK
# Chain of Sox2-HMG (His6 retained) Q61A (P48431 other isoform, or with tags, fused parts or gaps Q61A | Q61A Q61A): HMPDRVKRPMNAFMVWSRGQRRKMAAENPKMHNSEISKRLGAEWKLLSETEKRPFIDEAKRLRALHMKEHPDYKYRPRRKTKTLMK
# Chain of Sox2-HMG (His6 retained) K95A (P48431 other isoform, or with tags, fused parts or gaps K95A | K95A K95A): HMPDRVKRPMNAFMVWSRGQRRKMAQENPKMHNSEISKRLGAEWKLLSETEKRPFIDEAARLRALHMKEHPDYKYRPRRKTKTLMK
# Chain of Sox2-HMG (His6 retained) E104A (P48431 other isoform, or with tags, fused parts or gaps E104A | E104A E104A): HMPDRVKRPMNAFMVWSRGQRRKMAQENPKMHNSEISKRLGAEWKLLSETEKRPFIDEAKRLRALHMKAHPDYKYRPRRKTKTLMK
# Chain of Sox2-HMG (His6 retained) K109A (P48431 other isoform, or with tags, fused parts or gaps K109A | K109A K109A): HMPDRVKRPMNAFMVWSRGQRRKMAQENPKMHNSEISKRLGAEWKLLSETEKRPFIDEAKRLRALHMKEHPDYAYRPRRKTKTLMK
# Chain of Sox2-HMG (His6 retained) E84A (P48431 other isoform, or with tags, fused parts or gaps E84A | E84A E84A): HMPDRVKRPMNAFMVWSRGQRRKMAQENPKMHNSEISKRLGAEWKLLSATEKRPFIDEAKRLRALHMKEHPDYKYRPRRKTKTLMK
# Chain of Sox2-HMG (His6 retained) R57A (P48431 other isoform, or with tags, fused parts or gaps R57A | R57A R57A): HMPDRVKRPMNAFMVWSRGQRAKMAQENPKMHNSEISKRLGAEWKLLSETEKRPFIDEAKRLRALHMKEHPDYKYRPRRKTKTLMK
# Chain of Sox2-HMG (His6 retained) K80A (P48431 other isoform, or with tags, fused parts or gaps K80A | K80A K80A): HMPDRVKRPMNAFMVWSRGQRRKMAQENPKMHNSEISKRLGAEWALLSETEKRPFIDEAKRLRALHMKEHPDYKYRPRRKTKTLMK
# Chain of Sox2-HMG (His6 retained) K103A (P48431 other isoform, or with tags, fused parts or gaps K103A | K103A K103A): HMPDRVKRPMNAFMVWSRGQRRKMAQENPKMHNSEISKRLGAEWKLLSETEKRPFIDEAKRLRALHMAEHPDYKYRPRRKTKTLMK
# Chain of Sox2-HMG (His6 retained) K115A (P48431 other isoform, or with tags, fused parts or gaps K115A | K115A K115A): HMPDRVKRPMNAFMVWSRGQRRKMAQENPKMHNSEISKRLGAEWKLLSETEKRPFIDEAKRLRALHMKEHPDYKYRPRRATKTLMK
# Chain of Sox2-HMG (His6 retained) R74A (P48431 other isoform, or with tags, fused parts or gaps R74A | R74A R74A): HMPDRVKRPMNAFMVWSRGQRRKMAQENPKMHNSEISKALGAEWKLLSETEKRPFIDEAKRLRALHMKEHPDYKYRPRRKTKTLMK
# Chain of Sox2-HMG (His6 retained) K42A (P48431 other isoform, or with tags, fused parts or gaps K42A | K42A K42A): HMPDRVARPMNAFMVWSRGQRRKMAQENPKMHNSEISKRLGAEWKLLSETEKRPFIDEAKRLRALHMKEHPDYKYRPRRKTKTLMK
# Chain of Sox2-HMG (His6 retained) H105A (P48431 other isoform, or with tags, fused parts or gaps H105A | H105A H105A): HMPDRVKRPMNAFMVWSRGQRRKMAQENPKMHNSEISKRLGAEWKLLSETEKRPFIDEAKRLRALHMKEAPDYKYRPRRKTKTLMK
sequence,measurement,setting,value
GGUCUUAAGGUGCGGGCGAAAGUCUGUACCUCUGGGACC,binding signal,[1],0.9 ± 0.5 Kd(mutant)/Kd(WT)
same,binding signal,[2],1 ± 0.6 Kd(mutant)/Kd(WT)
same,binding signal,[3],1 ± 0.5 Kd(mutant)/Kd(WT)
same,binding signal,[4],0.8 ± 0.4 Kd(mutant)/Kd(WT)
same,binding signal,[5],3.7 ± 1.7 Kd(mutant)/Kd(WT)
same,binding signal,[6],7.9 ± 2.7 Kd(mutant)/Kd(WT)
same,binding signal,[7],0.9 ± 0.5 Kd(mutant)/Kd(WT)
same,binding signal,[8],1.3 ± 0.2 Kd(mutant)/Kd(WT)
same,binding signal,[9],3.6 ± 1.4 Kd(mutant)/Kd(WT)
same,binding signal,[10],1.2 ± 0.4 Kd(mutant)/Kd(WT)
same,binding signal,[11],4.1 ± 1.4 Kd(mutant)/Kd(WT)
same,binding signal,[12],50 ± 19 Kd(mutant)/Kd(WT)
same,binding signal,[13],1.6 ± 0.8 Kd(mutant)/Kd(WT)
same,binding signal,[14],9.2 ± 2.3 Kd(mutant)/Kd(WT)
same,binding signal,[15],1.6 ± 0.5 Kd(mutant)/Kd(WT)
same,binding signal,[16],0.8 ± 0.3 Kd(mutant)/Kd(WT)
same,binding signal,[17],2.7 ± 0.3 Kd(mutant)/Kd(WT)
same,binding signal,[18],78 ± 13 Kd(mutant)/Kd(WT)
same,binding signal,[19],1.8 ± 0.6 Kd(mutant)/Kd(WT)
same,binding signal,[20],2.2 ± 1.2 Kd(mutant)/Kd(WT)
same,binding signal,[21],0.9 ± 0.5 Kd(mutant)/Kd(WT)
same,binding signal,[22],3.2 ± 1.2 Kd(mutant)/Kd(WT)
same,binding signal,[23],16 ± 2 Kd(mutant)/Kd(WT)
same,binding signal,[24],0.9 ± 0.5 Kd(mutant)/Kd(WT)
same,binding signal,[25],0.8 ± 0.5 Kd(mutant)/Kd(WT)
same,binding signal,[26],0.7 ± 0.2 Kd(mutant)/Kd(WT)
same,binding signal,[27],6.9 ± 0.2 Kd(mutant)/Kd(WT)
same,binding signal,[28],0.9 ± 0.6 Kd(mutant)/Kd(WT)
same,binding signal,[29],1.7 ± 0.6 Kd(mutant)/Kd(WT)
same,binding signal,[30],3.1 ± 1.3 Kd(mutant)/Kd(WT)
same,binding signal,[31],0.9 ± 0.3 Kd(mutant)/Kd(WT)
same,binding signal,[32],0.7 ± 0.4 Kd(mutant)/Kd(WT)
same,binding signal,[33],3 ± 0.3 Kd(mutant)/Kd(WT)
same,binding signal,[34],40 ± 15 Kd(mutant)/Kd(WT)
same,binding signal,[35],1.7 ± 0.6 Kd(mutant)/Kd(WT)
same,binding signal,[36],2.5 ± 1.1 Kd(mutant)/Kd(WT)
same,binding signal,[37],7.4 ± 2.5 Kd(mutant)/Kd(WT)
same,binding signal,[38],2.8 ± 0.6 Kd(mutant)/Kd(WT)
same,binding signal,[39],1.3 ± 0.5 Kd(mutant)/Kd(WT)
same,binding signal,[40],5.5 ± 1.9 Kd(mutant)/Kd(WT)
same,binding signal,[41],1 ± 0.1 Kd(mutant)/Kd(WT)
same,binding signal,[42],1.8 ± 0.8 Kd(mutant)/Kd(WT)
same,binding signal,[43],3.5 ± 1.1 Kd(mutant)/Kd(WT)
same,binding signal,[44],2.6 ± 0.7 Kd(mutant)/Kd(WT)
same,binding signal,[45],2.2 ± 0.9 Kd(mutant)/Kd(WT)
same,binding signal,[46],2 ± 0.7 Kd(mutant)/Kd(WT)
same,binding signal,[47],1.3 ± 0.5 Kd(mutant)/Kd(WT)
same,binding signal,[48],2 ± 1 Kd(mutant)/Kd(WT)
